Screening results (PubChem)
HSF1 inh: HSF1 inhibition | NIH3T3-HGL HSE-luciferase, MG132-induced, luminescence 8 h; active compounds read low | activity change, negative = inhibition, % at 7.5 µM (by protocol) | hit rate 0.77% among 300,000 | AID 2098;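 active = more than half of replicate wells show activity change below -50%, luminescence cut by over half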;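 also: luciferase reports HSF-1 transcriptional activity via heat shock element; 0% = median of DMSO wells and -100% = zero luminescence signal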
HSP90 refold inh: blocks HSP90-mediated luciferase refolding in reticulocyte lysate; Rabbit reticulocyte lysate, luciferase refolding luminescence, 3 h; inhibition, % at 5.6 µM; hit rate 0.91% among 290,000;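 active = inhibition above the screen-wide mean plus 3 SD, computed separately per campaign, cut at about 16% in these data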;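 also: 0% = DMSO wells and 100% = 60 µM geldanamycin wells; inhibitors lower the luminescence because luciferase stays unfolded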
HSF1 activator: increases HSF-1 driven luciferase reporter signal | NIH3T3-HGL HSF-1 luciferase reporter, MG132, 8 h; 100% = twice DMSO control signal | activation, % at 9 µM | hit rate 1.7% among 300,000 | AID 504408;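 active = mean replicate activation of at least 50% with a set share of replicates each reaching 50%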;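 also: 0% = median of the neutral control wells and 100% = twice that signal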
AHR activator: activators of human aryl hydrocarbon receptor. activation, % at 5 µM. hit rate 2.5% among 320,000. AHR-responsive luciferase reporter cells, luminescence. P35869; in the data active = activation above about 47%;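 also: 0% = vehicle wells and 100% = reference agonist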
DAX1 inh: inhibits human nuclear receptor DAX1. P51843. HEK293 Gal4-DAX1 luciferase reporter, luminescence. inhibition, % at 6.75 µM. hit rate 0.99% among 340,000. AID 504766;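 active = inhibition above the mean over all tested compounds plus 3 SD, cut at about 4.2% in these data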;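 also: 0% = DAX1-transfected cells with DMSO and 100% = empty-vector control cells with DMSO; inhibition shows as a rise in luminescence from relieved DAX1 repression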
Target sequence (P51843 207-470 limits assumed): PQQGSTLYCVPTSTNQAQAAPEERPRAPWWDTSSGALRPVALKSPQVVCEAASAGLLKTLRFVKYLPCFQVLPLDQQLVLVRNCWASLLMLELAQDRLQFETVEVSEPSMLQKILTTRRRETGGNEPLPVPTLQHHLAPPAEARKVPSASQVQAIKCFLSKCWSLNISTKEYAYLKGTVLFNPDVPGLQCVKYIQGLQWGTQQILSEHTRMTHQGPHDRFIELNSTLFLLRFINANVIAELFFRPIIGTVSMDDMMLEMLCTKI
FXN GAA850 act: activators of GAA850 frataxin (FXN) promoter | HEK293 lucGAA850 FXN promoter luciferase reporter, 24 h; percent of 10 µM SAHA response | activation, % at 6 µM | hit rate 0.56% among 360,000;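 active = activation above the average of all compounds screened plus 3 SD, cutoff fixed separately per campaign, cut at about 7.5% in these data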;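 also: 0% = DMSO wells and 100% = 10 µM SAHA wells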
Active calls of the source: *; . = no result shown. Only some compounds are listed: those with a hit (about 5.9% of all), similar ones and a draw of the others.

SMILES	HSF1 inh	HSP90 refold inh	HSF1 activator	AHR activator	DAX1 inh	FXN GAA850 act
O=C(N/N=C/c1ccc(Cl)cc1)Nc1ccccc1	38	0	37	67*	2	6
COc1ccc(S(=O)(=O)N(C)C[C@H]2Oc3c(NS(=O)(=O)c4ccc(F)cc4)cccc3C(=O)N([C@H](C)CO)C[C@@H]2C)cc1	.	.	.	0	0	-5
O=C(NCc1ccccc1)C1COc2ccccc2O1 (stereo unspecified)	6	-2	6	18	-1	-2
FC(F)(F)c1nnc(-c2ccccc2)nc1Sc1ccccc1	261	3	260*	6	0	-1
c1ccc(CN2CCC3CC2c2ccc(N4CCOCC4)cc23)cc1 (stereo unspecified)	.	.	.	.	1	-1
CCOC(=O)c1sc(NC(=O)Nc2ccccc2)cc1C	28	-3	82*	-6	0	3
COc1ccc(CCN(C)C(=O)CN2C(=O)c3ccccc3S2(=O)=O)cc1OC	1	0	-6	3	-1	2
CCOC(=O)C1CCCN(C(=O)/C=C/c2ccc(Cl)cc2)C1 (stereo unspecified)	5	0	-1	2	0	1
COc1ccc(CNCC(=O)Nc2cccc(S(N)(=O)=O)c2)cc1	-4	1	-1	4	-1	2
CC(=O)Nc1cncc(-c2cnn(CC(C)C)c2)n1	.	.	.	.	.	4
CCOCCCNS(=O)(=O)c1ccc2c(c1)oc(=O)n2CC(=O)OCC	-1	6	2	-1	0	0
COCCn1c(Cc2ccccc2)nnc1SC(C)C(=O)NC1CC1 (stereo unspecified)	.	.	.	-2	1	2
N#Cc1cc(-c2ccccc2)c[nH]c1=O	3	3	0	0	5.3*	0
COc1ccc(CCN(C)C(=O)C2CCN(Cc3cccc(OC)c3OC)CC2)cc1OC	-2	-6	0	1	0	0
COc1ccccc1CNC(=O)COC(=O)c1cccc(S(=O)(=O)N2CCCCC2)c1	-6	4	-1	4	-1	1
CC1(c2ccccc2)CC2CC(c3ccccc3)N1O2 (stereo unspecified)	64	0	124*	2	-1	0
COc1ccc(NC(=O)c2ccccc2O)c(OC)c1	23	-2	38	13	3	4
Cc1ccc(O)c(-c2cc3ccccc3[nH]2)c1	25	5	44	49*	3	2
C=CCn1c(-c2ccc(C)cc2)nc2ccccc21	2	2	13	24	1	2
CCOCC(=O)Nc1cc(C(=O)Nc2ccc(F)cc2)ccc1Cl	1	-4	-1	63*	.	.
Brc1cccc(C2Nc3cccc4cccc(c34)N2)c1	-4	3	3	35	5.2*	0
Cc1c(/C(O)=C2\C(=O)C(=O)N(CCCN(C)C)C2c2cccs2)cnn1-c1ccccc1 (stereo unspecified)	.	.	.	.	2	-6
Cc1ccc(-c2c(C(=O)N/N=C/c3ccsc3)nnn2-c2nonc2N)cc1	2	-6	0	6	0	0
CCn1nc(NC(=O)C(C)C)c2cc3cccc(C)c3nc21	0	3	22	15	0	-2
O=S(=O)(c1ccc(Br)cc1)N1CCN=C1SCc1cccnc1	4	2	3	1	0	4
SMILES	HSF1 inh	HSP90 refold inh	HSF1 activator	AHR activator	DAX1 inh	FXN GAA850 act
COc1ccc(-n2cc([N+](=O)[O-])c(=O)c3ccc(Cl)cc32)cc1	-66*	.	-75	-4	2	0
COc1ccc(CSC(=S)NNc2ccccc2)cc1	.	.	.	.	0	3
Cc1ccccc1C(=O)NC(=S)Nc1ccccc1[N+](=O)[O-]	10	-4	58*	-3	0	2
CCOC(=O)C1CCCN(C(=O)c2sc3nc(C)nc(N(CC)CC)c3c2C)C1 (stereo unspecified)	26	2	57*	0	0	2
COc1cc(NCCCn2cnc3c(OC)ncnc32)cc(OC)c1OC	.	.	.	.	0	1
Cn1c(SCC(=O)Nc2cccc(F)c2)nnc1-c1cccnc1	-1	-5	16	34	1	0
O=C(C(c1ccccc1)N1CCOCC1)N1CCOCC1 (stereo unspecified)	-2	6	-5	0	0	-1
Cc1sc(NC(=O)c2ccc(=O)n(C)n2)nc1-c1ccccc1	4	-1	-7	-1	1	2
Cc1nc(NC(=O)c2cccc(-c3cc4ccccc4oc3=O)c2)ccc1Br	1	-5	11	15	2	-1
COc1ccc(C(=O)Nc2nncs2)cc1S(=O)(=O)N1CC(c2ccccc2)CC1=O (stereo unspecified)	-2	-1	-4	1	8.0*	3
CC(Nc1nc(-c2ccc(F)cc2)cs1)c1nc2cc(Cl)c(Cl)cc2n1CCCO (stereo unspecified)	16	.	-4	72*	2	2
COc1ccc(OCCCC(=O)N(C)CC(=O)Nc2c(C)cccc2C)cc1	-5	.	5	4	-1	-1
CC(C)Nc1nc(-c2ccccn2)nc(-c2ccccc2)c1C#N	-18	-2	-26	0	4.8*	1
CC(C)(C)c1ccc(OCCC(=O)Nc2cccc(S(=O)(=O)NC3=NCCCCC3)c2)cc1	.	.	.	.	-3	-4
O=C(NC1CCCCC1)c1ccc2c(c1)S(=O)(=O)c1ccccc1C2=O	3	.	-12	4	5.0*	3
Cc1ccc(-c2nnc3n2N=C(c2ccc(Br)cc2)CS3)cc1	-7	-3	3	7	1	4
CC(=Nc1ccc(C)cc1C)c1sc2ccccc2c1O	12	0	53*	6	5.8*	4
CCOc1ccc(N=Nc2c(N)[nH][nH]c2=O)cc1	-78*	4	-83	13	1	4
Cn1c(=O)c2c(nc3n2CCCN3CCc2ccccc2)n(C)c1=O	-2	2	18	41	0	0
CCOc1cc(CN2CCC(N3CCC(C(=O)NC4CC4)CC3)CC2)ccc1O	.	.	.	.	1	0
Cc1cccc(C(=O)NNC(=O)c2cc3cc4ccccc4nc3s2)c1	.	1	.	74*	0	2
COc1cccc(NC(=S)NC(=O)/C=C/c2ccc(F)cc2)c1	-5	2	2	12	1	3
O=C(CSCC(=O)N1CCOCC1)Nc1nc(-c2ccc3c(c2)OCO3)cs1	8	2	-6	50*	3	2
Fc1ccccc1NC(=S)N/N=C/c1ccccc1Br	-7	16*	-21	124*	1	6
CN(C)c1ccc(N/C=C/C(=O)c2ccco2)cc1	1	9	10	27	4.3*	-1
O=C(c1ccc2c(c1)CCC2)N1CCN(Cc2c(F)cccc2Cl)CC1	.	.	.	.	-1	0
C(=C\c1cccc2ccccc12)/c1nnc(-c2cccs2)o1	3	-2	-3	46	0	7
Cc1ccccc1NC(=S)c1nc2ccccc2[nH]1	33	-2	67*	47*	0	6
CCOc1ccc(NC(=S)Nc2ccc(C)c([N+](=O)[O-])c2)cc1	23	17*	22	4	0	-2
